Compounds with a hit are over-represented: about 0.81% of the library has one in this group of screens.
NCOA3 inh = inhibits human SRC3 coactivator. Q9Y6Q9. HEK293 GAL4-SRC3 luciferase reporter, luminescence. inhibition, % at 3.6 µM. 360,000 compounds, 0.17% hits. AID 588352;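 active = inhibition above a per-campaign cutoff, the mean of all compounds plus 3 SD, cut at about 60% in these data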;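 also: 0% = DMSO-treated cells and 100% = gossypol-treated cells at 36 µM; higher means less SRC3-driven luciferase light from the GAL4 reporter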
NCOA1 inh = inhibitors of human steroid receptor coactivator 1 (SRC1); inhibition, % at 3.6 µM; 360,000 compounds, 0.12% hits; HEK293 GAL4-SRC1 luciferase reporter, luminescence; AID 588354; Q15788;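 active = inhibition above the campaign mean plus 3 SD, with each screening campaign given its own cutoff, cut at about 60% in these data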;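 also: 0% = DMSO treated cells and 100% = gossypol at 36 µM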
SRC2 inh = human SRC2 (NCOA2) inhibition; inhibition, % at 9 µM; AID 651957; HEK293 GAL4-SRC2 luciferase reporter, luminescence; Q15596; 370,000 compounds, 0.17% hits;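 active = inhibition above the mean inhibition of all tested compounds plus 3 SD, set per campaign, cut at about 52% in these data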;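 also: 0% = DMSO treated cells and 100% = cells given Gossypol at 36 µM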
NR2F2 inh = NR2F2 (human) inhibition, primary screen; P24468; HEK293T NGFI-A luciferase reporter, luminescence; inhibition, % at 8.6 µM; 370,000 compounds, 0.7% hits; AID 686940;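 active = inhibition above a per-plate cutoff, mean inhibition of test wells between control levels plus 3 SD, cut at about 38% in these data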;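 also: cells cotransfected with COUP-TFII expression vector driving the NGFI-A reporter; 0% = median of COUP-TF2 test wells and 100% = reporter-only cells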
NR5A2 inv ag = inverse agonists of human LRH-1 (NR5A2); AID 602396; inhibition, % at 3.6 µM; 360,000 compounds, 0.13% hits; HEK293T StAR-luciferase reporter, LRH-1 transfected, 24 h;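 active = inhibition above the mean inhibition of all tested compounds plus 3 SD, cut at about 73% in these data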;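 also: 0% = DMSO wells and 100% = reporter-only cells lacking LRH-1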
Target sequence (O00482 whole entry, looked up): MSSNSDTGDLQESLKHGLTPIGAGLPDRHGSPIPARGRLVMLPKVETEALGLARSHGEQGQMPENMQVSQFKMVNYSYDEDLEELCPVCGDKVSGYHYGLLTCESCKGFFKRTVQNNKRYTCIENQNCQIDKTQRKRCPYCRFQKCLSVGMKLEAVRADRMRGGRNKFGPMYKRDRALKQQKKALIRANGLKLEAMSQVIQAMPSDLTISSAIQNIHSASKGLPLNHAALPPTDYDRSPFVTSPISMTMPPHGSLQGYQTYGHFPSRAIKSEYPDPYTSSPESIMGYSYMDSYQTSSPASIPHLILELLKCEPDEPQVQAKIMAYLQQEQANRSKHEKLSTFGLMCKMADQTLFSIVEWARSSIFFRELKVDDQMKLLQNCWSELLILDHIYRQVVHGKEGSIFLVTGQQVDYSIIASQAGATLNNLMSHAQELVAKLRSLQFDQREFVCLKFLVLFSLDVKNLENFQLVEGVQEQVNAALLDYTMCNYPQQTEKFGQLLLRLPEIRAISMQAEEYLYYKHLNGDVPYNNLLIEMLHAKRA
Gal4-VP16 ctr = counter-screen for COUP-TFII antagonists: inhibitors of VP16 | 2,500 compounds, 25% hits | inhibition, % at 8.5 µM | HEK293 Gal4-VP16 luciferase reporter, luminescence | shares compounds with NR2F2 inh; in the data active = inhibition above about 13%
NR2F2 inh conf = COUP-TFII (NR2F2) inhibition, confirmation assay | HEK293 NGFI-A luciferase reporter, luminescence | inhibition, % at 8.5 µM | shares compounds with NR2F2 inh | AID 687008 | 2,500 compounds, 45% hits;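 active = mean inhibition over three repeats above a set limit taken from the earlier primary screen, cut at about 38% in these data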;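 also: 100% = cells given the luciferase reporter alone without the COUP-TF2 vector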
The depositor's hits bear a star.

O=C(OC12CCCN(C1)/C(=C/c1cccc(Cl)c1)C2)c1ccc(Cl)cc1 (centres undefined) was read as SRC2 inh -4 and NR2F2 inh 3.
CCc1ccc(-c2nc(CSCC(=O)NCc3ccco3)c(C)o2)cc1 was read as NCOA3 inh 45, NCOA1 inh 38, SRC2 inh 80*, NR2F2 inh 77*, NR5A2 inv ag 38, Gal4-VP16 ctr 8 and NR2F2 inh conf 20.
Screening CCOC(=O)c1csc(NC(=O)C2CCCN(S(=O)(=O)c3ccccc3)C2)n1 (centres undefined) returned SRC2 inh 9 and NR2F2 inh 5.
COc1ccc(CNc2nc3nc(C)c(Cl)c(=O)n3[nH]2)cc1 was read as NCOA3 inh 23, NCOA1 inh -7, SRC2 inh -11, NR2F2 inh -8 and NR5A2 inv ag -18.
`Cc1ccc(-c2csc(N3CCN(CCCn4c(C(F)(F)F)nc5ccccc54)CC3)n2)cc1` gave NCOA3 inh -2, NCOA1 inh -1, SRC2 inh 2, NR2F2 inh 6 and NR5A2 inv ag 9.
Screening Cc1ccc(NC(=O)c2cc3c(s2)CCCC3)cc1S(=O)(=O)Nc1ccccc1Cl returned NCOA3 inh 15, NCOA1 inh 19, SRC2 inh 4, NR2F2 inh 40*, NR5A2 inv ag 23, Gal4-VP16 ctr 1 and NR2F2 inh conf 23.
Screening Cc1nc(Nc2ncc(C(=O)Nc3c(C)cccc3Cl)s2)cc(N2CCN(CCO)CC2)n1 returned SRC2 inh -7, NR2F2 inh 39*, Gal4-VP16 ctr 3 and NR2F2 inh conf 18.
For CC(=O)Oc1ccc2c(c1)CCC1C2CCC2(C)C(OC(C)=O)CCC12 (centres undefined) the results were NCOA3 inh 26, NCOA1 inh 7, SRC2 inh -11, NR2F2 inh -3 and NR5A2 inv ag 10.
OC(CN1CCOCC1)Cn1cnc2ccccc21 (centres undefined) was read as NCOA3 inh 0, NCOA1 inh -6, SRC2 inh 9, NR2F2 inh 21 and NR5A2 inv ag -9.
O=S(=O)(NCC1CCCO1)c1ccc(-c2ccc(S(=O)(=O)NCC3CCCO3)cc2)cc1 (centres undefined) was read as NCOA3 inh 33, NCOA1 inh 19, SRC2 inh 22, NR2F2 inh 68*, NR5A2 inv ag 46, Gal4-VP16 ctr 6 and NR2F2 inh conf 64*.
NC(=O)c1nnn(Cc2cc(Cl)c(C(=O)c3ccc(Cl)cc3)c(Cl)c2)c1N was read as SRC2 inh 7, NR2F2 inh 55*, NR5A2 inv ag 34, Gal4-VP16 ctr 5 and NR2F2 inh conf 54*.
For COc1cc(C=C2CCCC(=Cc3ccc(OCC4CO4)c(OC)c3)C2=O)ccc1OCC1CO1 (centres undefined) the results were NCOA3 inh 31, NCOA1 inh 27, SRC2 inh 12, NR2F2 inh 69*, NR5A2 inv ag -20, Gal4-VP16 ctr 25* and NR2F2 inh conf 69*.
For CCOC(=O)c1c(CN2CCN(CCO)CC2)n(-c2ccccc2)c2cc(Br)c(O)cc12 the results were NCOA3 inh -3, NCOA1 inh -25, SRC2 inh 16, NR2F2 inh 43*, NR5A2 inv ag 2, Gal4-VP16 ctr 2 and NR2F2 inh conf -4.
For c1ccc2c(c1)[nH]c1c(N3CCCC3)ncnc12 the results were NCOA3 inh 7, NCOA1 inh 17, SRC2 inh -18, NR2F2 inh 44*, NR5A2 inv ag 33, Gal4-VP16 ctr -3 and NR2F2 inh conf 23.
COc1cc(/C=N/NC(=O)c2ccncc2)ccc1OC(C)=O was read as NCOA3 inh 5, NCOA1 inh 12, SRC2 inh 11, NR2F2 inh 5 and NR5A2 inv ag -2.
For Cc1ccc2oc(-c3cccc(NC(=S)NC(=O)c4cccs4)c3)nc2c1 the results were NCOA3 inh -25, NCOA1 inh -24, SRC2 inh -29, NR2F2 inh -28 and NR5A2 inv ag -19.
Screening Cn1nc(-c2ccccn2)nc2c(=O)n(C)c(=O)nc1-2 returned NCOA3 inh 93*, NCOA1 inh 89*, SRC2 inh 39, NR2F2 inh 54*, NR5A2 inv ag 84*, Gal4-VP16 ctr 30* and NR2F2 inh conf 33.
`O=C(Nc1ccc(-c2nc3ccccc3o2)c(O)c1)c1cc(-n2cnnc2)ccc1Cl` gave NCOA3 inh 21, NCOA1 inh 18, SRC2 inh 27, NR2F2 inh 44*, NR5A2 inv ag 21, Gal4-VP16 ctr -8 and NR2F2 inh conf 17.
COc1cc(CCC(=O)Nc2ccc(C)c(S(=O)(=O)N3CCCCCC3)c2)cc(OC)c1OC was read as NCOA3 inh 13, NCOA1 inh 0, SRC2 inh 29, NR2F2 inh 54*, NR5A2 inv ag 28, Gal4-VP16 ctr 1 and NR2F2 inh conf 25.
For COc1ccccc1-c1noc(CCCC(=O)NC2CCCC2)n1 the results were NCOA3 inh -5, NCOA1 inh -6, SRC2 inh -10, NR2F2 inh 0 and NR5A2 inv ag 13.
CCCOc1ccc(Cn2cnc3ccccc32)cc1 was read as NCOA3 inh 15, NCOA1 inh 0, SRC2 inh 17, NR2F2 inh 38*, NR5A2 inv ag 45, Gal4-VP16 ctr -17 and NR2F2 inh conf 20.
Screening Fc1ccc2[nH]c3c(N4CCc5ccccc5C4)ncnc3c2c1 returned NCOA3 inh 32, NCOA1 inh 19, SRC2 inh 8, NR2F2 inh 74*, NR5A2 inv ag 17, Gal4-VP16 ctr -8 and NR2F2 inh conf 70*.
Cc1ccc(-c2c[n+]3c(n2-c2ccccc2)CCC3)cc1 was read as NCOA3 inh 32, NCOA1 inh 31, SRC2 inh 30, NR2F2 inh 60*, NR5A2 inv ag 29, Gal4-VP16 ctr -2 and NR2F2 inh conf 34.
O=C1C(=O)c2cccnc2-c2ncccc21 was read as NCOA3 inh 91*, NCOA1 inh 89*, SRC2 inh 94*, NR2F2 inh 103*, NR5A2 inv ag 104*, Gal4-VP16 ctr 97* and NR2F2 inh conf 112*.
Cc1ccc(Cn2ccsc2=NC(=O)COC(=O)C(C)C)cc1 was read as NCOA3 inh 3, NCOA1 inh -43, SRC2 inh -14, NR2F2 inh -7 and NR5A2 inv ag 0.
`Cc1c(NC(=O)C(C)OC(=O)c2cccc(S(=O)(=O)N(C)C)c2)c(=O)n(-c2ccccc2)n1C` (centres undefined) gave NCOA3 inh -2, NCOA1 inh -2, SRC2 inh -9, NR2F2 inh 1 and NR5A2 inv ag 14.
Screening OC[C@@H]1CN(Cc2ccc(-c3ccccc3)cc2)C[C@H](n2cnc3c(NC4CCC4)ncnc32)O1 returned NCOA3 inh 7, NCOA1 inh 13, SRC2 inh 26, NR2F2 inh 69*, NR5A2 inv ag 45, Gal4-VP16 ctr -4 and NR2F2 inh conf 45*.
